This is part of a sample that, as a whole, favours compounds with a hit. Of some 83,000 tested, about 20% had one in any assay.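 Assay: single dose, 48 h. Readout: percent growth (0 = no net growth; negative = cell death). Active: <10.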 Calls of active or inactive are those of the source.
Columns and labels:
Assay in all cases: NCI-60 one-dose screen, 48 h (100 = growth as untreated, 0 = no growth, -100 = all killed)
HT29 colon = settings: 10 µM unless noted
SNB-75 CNS = settings: 10 µM unless noted
SNB-19 CNS = settings: 10 µM unless noted
U251 CNS = settings: 10 µM unless noted
PC-3 prostate = settings: 10 µM unless noted
SK-MEL-5 melanoma = settings: 10 µM unless noted
UACC-62 melanoma = settings: 10 µM unless noted
LOX IMVI melanoma = settings: 10 µM unless noted
SK-MEL-28 melanoma = settings: 10 µM
SK-MEL-2 melanoma = settings: 10 µM unless noted

Measured: growth

O=c1c2cccc(F)c2sc2c(N3CCNCC3)nc3ccccc3c12
active: HT29 colon -45.4%
inactive: SNB-75 CNS 35.3% | SNB-19 CNS 46.5% | U251 CNS 10.3% | PC-3 prostate 39.8% | SK-MEL-5 melanoma 56.2% | UACC-62 melanoma 54% | LOX IMVI melanoma 19.9% | SK-MEL-28 melanoma 69.1% | SK-MEL-2 melanoma 95%

COc1cc(-c2c3c(c(Br)n2Cc2ccccc2)-c2nc(N)sc2CC3)cc(OC)c1OC
inactive: HT29 colon 105% | SNB-75 CNS 73.7% | SNB-19 CNS 88.2% | U251 CNS 85.3% | PC-3 prostate 78.6% | SK-MEL-5 melanoma 87.1% | UACC-62 melanoma 68.3% | LOX IMVI melanoma 87.5% | SK-MEL-28 melanoma 87.3% | SK-MEL-2 melanoma 101%

CN1C(=O)N(C)C2Nn3c(s/c(=C4\C(=O)N(CCc5ccccc5)c5ccccc54)c3=O)=NC21 (centres undefined)
inactive: HT29 colon 38.4% | SNB-75 CNS 48.2% | SNB-19 CNS 85.7% | U251 CNS 77.8% | PC-3 prostate 44.4% | SK-MEL-5 melanoma 27.4% | UACC-62 melanoma 44.7% | LOX IMVI melanoma 54.8% | SK-MEL-28 melanoma 76.4% | SK-MEL-2 melanoma 69.3%

COC(=O)[C@H](NC(=O)C1(C)CCC[C@]2(C)[C@H]3C[C@H]4C(C(C)C)=C[C@]3(CC[C@@H]12)[C@@H]1C(=O)CCC(=O)[C@@H]14)C(C)C (some centres undefined)
inactive: HT29 colon 109% | SNB-75 CNS 83.7% | SNB-19 CNS 92.9% | U251 CNS 99.1% | PC-3 prostate 90.8% | SK-MEL-5 melanoma 101% | UACC-62 melanoma 84.4% | LOX IMVI melanoma 90.5% | SK-MEL-28 melanoma 99.7% | SK-MEL-2 melanoma 116%

O=C(O)CCC(=O)c1ccc(C2CCCCCC2)cc1
inactive: HT29 colon 91.6% | SNB-75 CNS 96.5% | SNB-19 CNS 93.2% | U251 CNS 96% | PC-3 prostate 99.2% | SK-MEL-5 melanoma 105% | UACC-62 melanoma 106% | LOX IMVI melanoma 99% | SK-MEL-28 melanoma 113% | SK-MEL-2 melanoma 105%

CC(=O)O[C@@H]1/C=C/C(=O)N[C@@H](C)CCC/C=C/[C@@H]2CCC[C@H]21
inactive: HT29 colon 110% | SNB-75 CNS 95% | SNB-19 CNS 96.9% | U251 CNS 109% | PC-3 prostate 90.2% | SK-MEL-5 melanoma 101% | UACC-62 melanoma 92.1% | LOX IMVI melanoma 105% | SK-MEL-28 melanoma 129% | SK-MEL-2 melanoma 119%

Oc1ccc(-c2nc(-c3ccc4oc5ccc(-c6[nH]c(-c7ccc(O)cc7)nc6-c6ccccc6)cc5c4c3)c(-c3ccccc3)[nH]2)cc1
inactive: HT29 colon 34.6% | SNB-75 CNS 39.2% | SNB-19 CNS 63.5% | U251 CNS 58.2% | PC-3 prostate 52.1% | SK-MEL-5 melanoma 70.8% | UACC-62 melanoma 49.9% | LOX IMVI melanoma 67.5% | SK-MEL-28 melanoma 77.8% | SK-MEL-2 melanoma 93.7%

CCOC(=O)c1cc2c(n1Cc1cc(OC)cc(OC)c1)-c1oncc1CCC2
active: HT29 colon 6.58% | SK-MEL-5 melanoma 1.12%
inactive: SNB-75 CNS 16.3% | SNB-19 CNS 28.5% | U251 CNS 17.3% | PC-3 prostate 33.2% | UACC-62 melanoma 31.6% | LOX IMVI melanoma 25.3% | SK-MEL-28 melanoma 53.3% | SK-MEL-2 melanoma 41.8%

N#C/C(=C\c1c(-c2ccccc2)[nH]c2ccccc12)S(=O)(=O)c1ccccc1
inactive: HT29 colon 18.3% | SNB-75 CNS 12.4% | SNB-19 CNS 40.3% | U251 CNS 33.4% | SK-MEL-5 melanoma 11.6% | UACC-62 melanoma 34.3% | LOX IMVI melanoma 42.7% | SK-MEL-28 melanoma 52.4% | SK-MEL-2 melanoma 46.6%
active: PC-3 prostate 5.37%

Cc1ccccc1CNC(=O)C1CN(c2ccc(Cl)cc2)N(c2ccc(Cl)cc2)C1=O (centres undefined)
inactive: HT29 colon 77% | SNB-75 CNS 88% | SNB-19 CNS 89.5% | U251 CNS 89.7% | PC-3 prostate 72.8% | SK-MEL-5 melanoma 86.2% | UACC-62 melanoma 60.8% | LOX IMVI melanoma 92.9% | SK-MEL-28 melanoma 91% | SK-MEL-2 melanoma 91.8%

CN(C)c1ccc(/C=C/c2ccnc3c(O)cccc23)cc1
inactive: HT29 colon 98.6% | SNB-75 CNS 28.5% | SNB-19 CNS 26.4% | U251 CNS 12% | PC-3 prostate 32% | LOX IMVI melanoma 13.1% | SK-MEL-28 melanoma 29.1% | SK-MEL-2 melanoma 11.8%
active: SK-MEL-5 melanoma 8.23% | UACC-62 melanoma -27.6%

COc1ccc(OC)c(NC(=O)/C(C#N)=C/c2ccco2)c1
inactive: HT29 colon 91.8% | SNB-75 CNS 82.2% | SNB-19 CNS 93.8% | U251 CNS 94.2% | PC-3 prostate 89.7% | SK-MEL-5 melanoma 102% | UACC-62 melanoma 86.5% | LOX IMVI melanoma 98.2% | SK-MEL-28 melanoma 104% | SK-MEL-2 melanoma 87.1%

O=S(=O)(Nc1ncccn1)c1ccc(NC2Nc3nc4ccccc4nc3S2)cc1 (centres undefined)
inactive: HT29 colon 106% | SNB-75 CNS 84.9% | SNB-19 CNS 99.3% | U251 CNS 103% | PC-3 prostate 101% | SK-MEL-5 melanoma 98.7% | UACC-62 melanoma 93.7% | LOX IMVI melanoma 94.2% | SK-MEL-28 melanoma 98.7% | SK-MEL-2 melanoma 106%

COc1nc2c(c(=O)n1C)N=C1c3ccccc3C(=O)C1C(c1ccccc1)N2 (centres undefined)
inactive: HT29 colon 104% | SNB-75 CNS 84.6% | SNB-19 CNS 91.7% | U251 CNS 89.2% | PC-3 prostate 115% | SK-MEL-5 melanoma 88.7% | UACC-62 melanoma 78.6% | LOX IMVI melanoma 83.4% | SK-MEL-28 melanoma 90.5% | SK-MEL-2 melanoma 81.2%

Cc1cccc2c(=O)c3c(sc12)c(N1CCNCC1)nc1ccccc13
active: HT29 colon 6.4%
inactive: SNB-75 CNS 50% | SNB-19 CNS 82.6% | U251 CNS 59.9% | PC-3 prostate 69.9% | SK-MEL-5 melanoma 80.2% | UACC-62 melanoma 89.9% | LOX IMVI melanoma 10.3% | SK-MEL-28 melanoma 80.1% | SK-MEL-2 melanoma 98.2%

CCC1=C[C@@H]2CN(C1)Cc1c([nH]c3ccccc13)[C@@](C(=O)OC)(c1cc3c(cc1OC)N(C)[C@H]1[C@@](O)(C(=O)OC)[C@H](OC(C)=O)[C@]4(CC)[C@@H]5C[C@@H]5CN5CC[C@]31[C@@H]54)C2
active: HT29 colon -23.3% | SNB-75 CNS 3.05% | U251 CNS 7.9% | SK-MEL-5 melanoma -79.9% | LOX IMVI melanoma 3.68%
inactive: SNB-19 CNS 55.7% | PC-3 prostate 22.5% | UACC-62 melanoma 12.6% | SK-MEL-28 melanoma 14.4% | SK-MEL-2 melanoma 10.4%

COc1ccc(Cn2c(Br)c3c(c2Br)-c2nc(NC(=O)c4ccc(OC)cc4)sc2CC3)cc1
inactive: HT29 colon 84.8% | SNB-75 CNS 48.2% | SNB-19 CNS 80.1% | U251 CNS 67.8% | PC-3 prostate 71.5% | SK-MEL-5 melanoma 62.1% | UACC-62 melanoma 63.5% | LOX IMVI melanoma 80.3% | SK-MEL-28 melanoma 81.8% | SK-MEL-2 melanoma 83.8%

Nc1nc(Nc2cccc(F)c2)nc2ccccc12
inactive: SNB-75 CNS 56.1% | SNB-19 CNS 57.5% | U251 CNS 38% | PC-3 prostate 44.3% | SK-MEL-5 melanoma 16% | UACC-62 melanoma 41.3% | LOX IMVI melanoma 17.2% | SK-MEL-28 melanoma 44.4% | SK-MEL-2 melanoma 50.6%
active: HT29 colon 6.89%

COc1ccc(C2=C(c3cccc(OC)c3)C(=O)c3ccc(C)nc3C2=O)cc1
inactive: HT29 colon 87.8% | SNB-75 CNS 23.6% | SNB-19 CNS 43.9% | U251 CNS 37.6% | PC-3 prostate 52.1% | SK-MEL-5 melanoma 34.6% | UACC-62 melanoma 46.7% | LOX IMVI melanoma 30.6% | SK-MEL-28 melanoma 50.7% | SK-MEL-2 melanoma 42.8%

Cn1c(=O)n(C)c2cc(CNCCNc3ccnc4cc(Cl)ccc34)ccc21
inactive: SNB-75 CNS 69.6% | SNB-19 CNS 89% | U251 CNS 51.5% | PC-3 prostate 64.2% | SK-MEL-5 melanoma 72.3% | SK-MEL-2 melanoma 65.7%
active: HT29 colon 6.95% | UACC-62 melanoma -46.8% | LOX IMVI melanoma 9.85% | SK-MEL-28 melanoma -36.1%

O=C(c1ccccc1)N(CCc1ccc(Cl)cc1)C(=S)N(C(=O)c1ccccc1)c1ccccc1
inactive: HT29 colon 104% | SNB-75 CNS 104% | SNB-19 CNS 109% | U251 CNS 97% | PC-3 prostate 85.7% | SK-MEL-5 melanoma 95.9% | UACC-62 melanoma 94.5% | LOX IMVI melanoma 81.5% | SK-MEL-28 melanoma 119% | SK-MEL-2 melanoma 117%

O=Cc1c(OCc2cnnn2CC(=O)Nc2ccc(Cl)cc2)ccc2ccccc12
inactive: HT29 colon 107% | SNB-75 CNS 81.3% | SNB-19 CNS 93.8% | U251 CNS 101% | PC-3 prostate 105% | SK-MEL-5 melanoma 100% | UACC-62 melanoma 87% | LOX IMVI melanoma 99.5% | SK-MEL-28 melanoma 102% | SK-MEL-2 melanoma 102%

CCOC(=O)C1(C(=O)OCC)N=C(c2ccccc2)C=C1c1ccccc1
inactive: HT29 colon 76.2% | SNB-75 CNS 81.2% | SNB-19 CNS 95.4% | U251 CNS 83.3% | PC-3 prostate 83.8% | SK-MEL-5 melanoma 90.1% | UACC-62 melanoma 82% | LOX IMVI melanoma 94.9% | SK-MEL-28 melanoma 105% | SK-MEL-2 melanoma 82.8%

Cc1cc2c(c(C)c1Cl)C(=O)/C(=C/c1cccc([N+](=O)[O-])c1)O2
inactive: HT29 colon 95.4% | SNB-75 CNS 102% | SNB-19 CNS 96.8% | U251 CNS 93% | PC-3 prostate 100% | SK-MEL-5 melanoma 96.6% | UACC-62 melanoma 82% | LOX IMVI melanoma 102% | SK-MEL-28 melanoma 102% | SK-MEL-2 melanoma 97.7%

CC(C)C[C@H](C(=O)N[C@H](C(N)=O)C(C)C)N1CC=CCN(OCc2ccccc2)S1(=O)=O
inactive: HT29 colon 102% [2.5 µM] | SNB-75 CNS 69.7% [2.5 µM] | SNB-19 CNS 94.7% [2.5 µM] | U251 CNS 97.1% [2.5 µM] | PC-3 prostate 98.5% [2.5 µM] | SK-MEL-5 melanoma 106% [2.5 µM] | UACC-62 melanoma 98.8% [2.5 µM] | LOX IMVI melanoma 95.7% [2.5 µM] | SK-MEL-2 melanoma 98.9% [2.5 µM]

COc1cc(/C=C2\CCC/C(=C\c3cc(CN4CCOCC4)c(O)c(OC)c3)C2=O)cc(CN2CCOCC2)c1O
inactive: SNB-19 CNS 52.8% | U251 CNS 22% | PC-3 prostate 39.9% | SK-MEL-5 melanoma 52.3% | UACC-62 melanoma 40% | LOX IMVI melanoma 13.3% | SK-MEL-28 melanoma 58.7% | SK-MEL-2 melanoma 62.7%
active: HT29 colon 3.44% | SNB-75 CNS 4.53%

Reference: PubChem BioAssay (NCI)
